According to PubChem BioAssay AID624273 (Broad Institute, 2012):
Out of some 1,000 compounds screened, about 230 (23%) were called active. Not shown: some 1% with an inconclusive outcome. No rule for the calls is given here. The list shows a part of the results. Entries with a potency or affinity are not part of this list.

target: Long-chain-fatty-acid--AMP ligase FadD28 (Mycobacterium tuberculosis (strain ATCC 25618 / H37Rv)) (UniProt P9WQ59); assay: inhibitors of FadD28 bisubstrate probe binding, dose response, biochemical, fluorescence polarization, cherry-pick (AID 624273); conditions: series mostly up to 50 µM
Sequence (P9WQ59 whole entry, looked up): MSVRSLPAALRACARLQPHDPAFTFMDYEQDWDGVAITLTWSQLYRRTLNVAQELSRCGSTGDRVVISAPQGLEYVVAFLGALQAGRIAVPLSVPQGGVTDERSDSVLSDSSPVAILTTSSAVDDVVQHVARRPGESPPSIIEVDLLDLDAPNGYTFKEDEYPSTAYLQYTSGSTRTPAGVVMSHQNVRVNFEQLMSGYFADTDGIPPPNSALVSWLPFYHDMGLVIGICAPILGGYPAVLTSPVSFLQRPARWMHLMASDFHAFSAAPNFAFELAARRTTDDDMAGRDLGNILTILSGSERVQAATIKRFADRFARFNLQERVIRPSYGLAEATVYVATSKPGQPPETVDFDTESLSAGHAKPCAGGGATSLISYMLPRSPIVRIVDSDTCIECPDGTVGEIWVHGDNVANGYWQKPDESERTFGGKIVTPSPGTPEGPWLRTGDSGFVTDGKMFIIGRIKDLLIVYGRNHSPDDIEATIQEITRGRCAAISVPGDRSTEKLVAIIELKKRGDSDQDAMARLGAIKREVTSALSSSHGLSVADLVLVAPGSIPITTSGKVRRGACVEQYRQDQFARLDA

Question: With `COc1cc(Cl)ccc1NC(=O)COc1ccccc1C(=O)N1CCN(c2ccc(O)cc2)CC1` as the molecule, how does the outcome read?
Answer: inactive

Question: With `CCCN1C(=O)c2ccccc2NC1c1ccc(Cl)cc1` (configuration not stated) as the molecule, how does the outcome read?
Answer: inactive

Question: Which outcome does the source give for `CC(=O)c1cccc(NC(=O)CN(c2cccc(F)c2)S(C)(=O)=O)c1` here?
Answer: inactive

Question: With `COc1ccc(CNC(=O)COc2ccc(OC)cc2)cc1` as the molecule, how does the outcome read?
Answer: inactive

Question: How did the outcome turn out when `COc1cccc(CNC(=O)CN(C)S(=O)(=O)c2cnc[nH]2)c1` was run?
Answer: inactive

Question: With `COc1cnc(-c2cccc(C(F)(F)F)c2)c(NC(=O)c2cc3ccccc3s2)n1` as the molecule, how does the outcome read?
Answer: inactive

Question: Which outcome does the source give for `COc1cccc(-c2cc(C(=O)Nc3ccncc3)c3ccccc3n2)c1` here?
Answer: inactive

Question: Which outcome does the source give for `CCOc1ccc(N=Nc2c(C)[nH]n(-c3ccccc3)c2=O)cc1` here?
Answer: inactive

Question: Which outcome does the source give for `O/N=C1\CC/C(=N\O)c2nn(-c3ccccc3Cl)nc21` here?
Answer: inactive

Question: `O=C(CN1C(=O)NC2NC(=O)NC21)NC1CCCCC1` (configuration not stated) was tested. Which outcome did it give?
Answer: inactive

Question: With `COc1ccc(C(=O)/C(C#N)=N/Nc2cccc([N+](=O)[O-])c2)cc1` as the molecule, how does the outcome read?
Answer: inactive

Question: How did the outcome turn out when `Cc1ccc(C(=O)COC(=O)c2cccc(NC(=O)c3ccc([N+](=O)[O-])cc3[N+](=O)[O-])c2)cc1` was run?
Answer: inactive

Question: For `N#Cc1c(-c2ccccc2)c(-c2ccccc2)nn(CC(=O)NNC(=O)Nc2ccc(Cl)c(Cl)c2)c1=O`, which outcome is on record?
Answer: inactive

Question: With `N/C(=N\OC(=O)COc1ccc2ccccc2c1)c1ccncc1` as the molecule, how does the outcome read?
Answer: inactive

Question: For `COC(=O)c1c(-c2ccc(C)cc2)csc1NC(=O)C1CC=CCC1C(=O)O` (configuration not stated), which outcome is on record?
Answer: inactive

Question: Which outcome does the source give for `Cc1ccc([N+](=O)[O-])cc1N=Nc1c(-c2ccc([N+](=O)[O-])cc2)[nH]n(C(N)=S)c1=O` here?
Answer: inactive

Question: Which outcome does the source give for `CCc1noc(C)c1C(=O)Nc1cc(S(=O)(=O)N2CCOCC2)ccc1OC(C)C` here?
Answer: inactive

Question: How did the outcome turn out when `CCOC(=O)N1CCN(C2CC(=O)N(c3ccc(F)cc3)C2=O)CC1` (configuration not stated) was run?
Answer: inactive

Question: For `C[C@@H]1CN([C@H](C)CO)C(=O)c2cc(NC(=O)Nc3ccc(C(F)(F)F)cc3)ccc2O[C@H]1CN(C)S(=O)(=O)c1ccc(Cl)cc1`, which outcome is on record?
Answer: inactive

Question: For `Cc1cc(=O)oc2c(CN3CCN(CCO)CC3)c(O)ccc12`, which outcome is on record?
Answer: inactive

Question: How did the outcome turn out when `Cc1cccc(C(=O)NNS(=O)(=O)c2ccc(F)cc2)c1O` was run?
Answer: inactive

Question: `O=C(NNC(=O)c1ccc([N+](=O)[O-])cc1)c1ccc(NS(=O)(=O)c2cccs2)cc1` was tested. Which outcome did it give?
Answer: inactive

Question: Which outcome does the source give for `COc1cc(NC(=O)COC(=O)CC2CC3CCC2C3)cc(OC)c1` (configuration not stated) here?
Answer: inactive

Question: Which outcome does the source give for `CCSc1ccccc1C(=O)Nc1cc(C)on1` here?
Answer: inactive

Question: For `COC(=O)c1cc(C(=O)OCC(=O)NC2CCCC2)cc([N+](=O)[O-])c1`, which outcome is on record?
Answer: inactive

Question: For `COc1cccc(C(=O)OCC(=O)NC(=O)NC2CCCC2)c1O`, which outcome is on record?
Answer: inactive

Question: For `CC(=O)NC(CCS(C)(=O)=O)C(=O)N1CCc2ccccc21` (configuration not stated), which outcome is on record?
Answer: inactive
